# Assay results from PubChem BioAssay (NCATS).
# Values joined by “and” are separate entries in the source; they are usually repeats but may differ in a detail not shown here. Identical values can stand only once. Inconclusive results are not listed. Active and inactive are the calls of the source. Calls come from the whole dose curve; as a rule, active = well fitted inhibition curve with a large enough effect; inconclusive = small, poorly fitted or top-dose-only effect; inactive = flat fitted curve, though single readings scatter.
# System: KB-3-1
# Experiment: Cytotoxic Profiling of Annotated Libraries Using Quantitative High-Throughput Screening (AID 1296008); note: nearly all actives have a fitted effect of over 60% in size
# Settings: Five cell lines viability, CellTiter-Glo ATP luminescence, 48-72 h; max response: hits give low values
# Excerpt: Cell-based phenotypic screening is a commonly used approach to discover biological pathways, novel drug targets, chemical probes and high-quality hit-to-lead molecules. Many hits identified from high-throughput screening campaign are ruled out through a series of follow-up potency, selectivity/specificity, and cytotoxicity assays. Prioritization of molecules with little or no cytotoxicity for a more in-depth downstream evaluation influence the future direction of projects, so cytotoxicity profiling of the screening libraries at early stage is essential for increasing the likelihood of candidate success. […] For the annotated library, we also examined the primary targets and mechanistic pathways regularly associated with cell death. To our knowledge, this is the first study to use high-throughput screening to profile large libraries for cytotoxicity assessment in both normal and cancer cell lines. In summary, the results generated here constitutes a valuable resource for the scientific community and provides insight on identifying cytotoxic compounds with particular mechanisms of action, and prioritizing compounds with suitable cytotoxicity profile for further evaluation.
# A pintool (Kalypsys) was used to transfer 23 nL of compound solution to the 1536-well assay plates. After 48 or 72 hr incubation at 37 degree Celsius, 5% CO2 and 95% humidity, 2.5 uL of CellTiter-Glo (Promega) was dispensed into each well using a dispenser (Aspect Automation, St. Paul, MN) with solenoid valves (Lee Valves, Westbrook CT). Plates were left at room temperature for 10 min before imaging the ATP-coupled luminescence using a ViewLux microplate imager (PerkinElmer, Waltham, MA).
# % is set by controls: 0 for no effect and ±100 for the full control effect; potency is the fitted concentration of half-maximal effect.
Compound,max response,Potency
CN1CCc2c(c3ccccc3n2Cc2ccccc2)C1,8.09% (inactive),
COc1ccc2nc(NC(=O)Nc3ccccc3)sc2c1,36.1% (inactive),
OC/C=C/c1ccccc1,-5.63% (inactive),
C=C1CC[C@H](O)CC1=C/C=C1\CCC[C@]2(C)[C@@H]([C@H](C)CCCC(C)(C)O)CC[C@@H]12,5.57% (inactive),
CC(C)(C)c1ccc(CN2CCN(C(c3ccccc3)c3ccc(Cl)cc3)CC2)cc1 (stereo not given),1.38% (inactive) and -2.29% (inactive),
CO/N=C(\C(=O)N[C@@H]1C(=O)N2C(C(=O)O)=C(CSc3nnnn3C)CS[C@H]12)c1csc(N)n1,-10.7% (inactive),
C[C@@H]1C[C@H]2[C@@H]3CCC4=CC(=O)C=C[C@]4(C)[C@@]3(F)[C@@H](O)C[C@]2(C)[C@@]1(O)C(=O)COC(=O)c1cccc(S(=O)(=O)O)c1,21.4% (inactive),
O=C(O)Cc1nn(Cc2ccc(Br)cc2F)c(=O)c2ccccc12,1.97% (inactive),
CCN(CC)CCOCCOC(=O)C(CC)(CC)c1ccccc1,-1.64% (inactive) and -0.0412% (inactive),
CC(O)[C@H]1CC[C@H]2[C@@H]3CC[C@@H]4C[C@@H](O)CC[C@]4(C)[C@H]3CC[C@]12C (stereo not given in full),-16.3% (inactive),
C[S+](C)CCC(N)C(=O)O (stereo not given),3.56% (inactive),
O=[N+]([O-])O[C@@H]1CO[C@H]2[C@@H]1OC[C@@H]2O,-3.81% (inactive),
C=C1c2c(Cl)ccc(O)c2C(O)=C2C(=O)[C@]3(O)C(O)=C(C(N)=O)C(=O)[C@@H](N(C)C)[C@@H]3[C@@H](O)[C@H]12,7.79% (inactive),
CCCCCCCCCCCC(=O)N(CCO)CCO,-11.5% (inactive),
CC(/C=C/C=C(\C)C(=O)O[C@@H]1O[C@H](CO[C@@H]2O[C@H](CO)[C@@H](O)[C@H](O)[C@H]2O)[C@@H](O)[C@H](O)[C@H]1O)=C\C=C\C=C(C)\C=C\C=C(/C)C(=O)O[C@@H]1O[C@H](CO[C@@H]2O[C@H](CO)[C@@H](O)[C@H](O)[C@H]2O)[C@@H](O)[C@H](O)[C@H]1O,1.72% (inactive),
NC(=O)c1cc[n+](CC2=C(C(=O)O)N3C(=O)[C@@H](NC(=O)C(c4ccccc4)S(=O)(=O)[O-])[C@H]3SC2)cc1 (stereo not given in full),1.04% (inactive),
CN=C1C=CC(=C(c2ccc(N(C)C)cc2)c2ccc(N(C)C)cc2)C=C1,,7.31 µM (active)
C[C@H](N)C(=O)N[C@@H](C)P(=O)(O)O,-6.78% (inactive),
S=C1SCN(Cc2ccccc2)CN1Cc1ccccc1,37.7% (inactive),
N=C(N)n1cccn1,3.42% (inactive),

Compound,max response,Potency
CC(C)C[C@H](NC(=O)[C@@H](Cc1c[nH]c2ccccc12)NC(=O)[C@H](Cc1ccc(O)cc1)NC(=O)[C@H](CO)NC(=O)[C@H](Cc1c[nH]c2ccccc12)NC(=O)[C@H](Cc1cnc[nH]1)NC(=O)[C@@H]1CCC(=O)N1)C(=O)N[C@@H](CCCN=C(N)N)C(=O)N1CCC[C@@H]1C(=O)NCC(N)=O,0.539% (inactive),
OCC1(CO)COC(C(Cl)(Cl)Cl)OC1,16.6% (inactive),
CO/N=C(\C(=O)N[C@@H]1C(=O)N2C(C(=O)O)=CCS[C@H]12)c1csc(N)n1,1.16% (inactive),
Nc1ncnc2c1ncn2CCOCP(=O)(O)O,-6.33% (inactive),
CS(=O)(=O)OCC(O)C(O)COS(C)(=O)=O (stereo not given),-18.1% (inactive),
CCCCC/C=C\C/C=C\C/C=C\CCCCC(=O)O,-2.17% (inactive),
C=C1[C@@H]2CC[C@@H](C2)C1(C)C,-10.2% (inactive),
ClC(Cl)Cl,3.29% (inactive),
CSCCC(N)C(=O)O (stereo not given),3.08% (inactive),
Cn1cc(NC(=O)c2cc(NC(=O)c3cc(NC=O)cn3C)cn2C)cc1C(=O)NCCC(=N)N,2.85% (inactive),
CCSc1ccc2c(c1)N(CCCN1CCN(C)CC1)c1ccccc1S2,-2.13% (inactive),
C[Si](C)(C)O[Si](C)(C)C,-5.55% (inactive),
NCC[C@H](O)C(=O)N[C@@H]1C[C@H](N)[C@@H](O[C@H]2O[C@H](CN)CC[C@H]2N)[C@H](O)[C@H]1O[C@H]1O[C@H](CO)[C@@H](O)[C@H](N)[C@H]1O,4.22% (inactive),
CO[C@H]1O[C@@H]2O[C@@]3(C)CC[C@H]4[C@H](C)CC[C@@H]([C@H]1C)[C@@]24OO3,1.88% (inactive),
CC1CS(=O)(=O)CCN1/N=C/c1ccc([N+](=O)[O-])o1 (stereo not given),1.84% (inactive),
CC(C)(C)NCC(O)CSc1nc(-c2ccc(C(N)=O)s2)cs1 (stereo not given),15.3% (inactive),
CC[C@H]1NC(=O)[C@@H](NC(=O)c2ncccc2O)[C@@H](C)OC(=O)[C@H](c2ccccc2)NC(=O)[C@@H]2CC(=O)CCN2C(=O)[C@H](Cc2ccccc2)N(C)C(=O)[C@@H]2CCCN2C1=O,2% (inactive),
NC(Cc1ccccc1)C(=O)O (stereo not given),4.99% (inactive),
CC1=CCC2CC1C2(C)C (stereo not given),16.6% (inactive),
O=C(O)CCC/C=C\C[C@@H]1[C@@H](/C=C/[C@@H](O)COc2cccc(C(F)(F)F)c2)[C@H](O)C[C@@H]1O,-14.2% (inactive),
